The campaign covered roughly 360,000 compounds. About 3,800 (1.1%) were called active. The sample as a whole holds a higher share of actives than the screen did. Values without a mark were called inactive.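 How the source made its calls: active means compounds causing at least 50% loss of cell viability in the single-dose screen, relative to plate controls; inactive means the rest.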

The assay is described as follows: TRAIL-exposed caspase-8 expressing cell killing – NB7+C8 cells, ATPlite luminescence, TRAIL sensitizer project, primary screen (AID 624354). Particulars: at 10 µM, active compounds read high.
In the case of `O=C(Cn1c2[n+](c3ccc(C(F)(F)F)cc31)CCCCC2)Nc1c(F)cccc1F`, the inhibition (viability loss, TRAIL sensitization) was 3.77%.
The same measure for `COc1cc2nnn(-c3ccncc3)c2cc1OC`: -16.3%; for `Cc1csc(SCC(=O)Nc2ccc(C)c(S(=O)(=O)N(C)C)c2)n1`: 1.13%; for `COc1cc(/C=N/Nc2nn3cnnc3c3ccccc23)cc(OC)c1OC`: 69.3% (active).
The result for `Cc1cccc2c1-c1sc(C(=O)NCCCN3CCc4ccccc4C3)cc1CO2` reads 11.6%.
The same measure for `O=C(Nc1ccn(Cc2ccccc2F)n1)c1ccc(COc2ccc(Cl)cc2Cl)o1`: 11.2%.
Regarding `COc1ccc(C2c3c(C)nn(-c4ccccc4)c3NC(=O)N2c2ccccc2)cc1` (stereo unspecified), the inhibition (viability loss, TRAIL sensitization) was -5.29%.
The same measure for `NNC(=O)C1CCCn2c1nc1sc3c(c1c2=O)CCCC3` (stereo unspecified): 55.9% (active); for `C=C1C(=O)[C@]23C[C@H]1CCC2[C@@]1(C)C(C[C@@H]3O)[C@](C)(C(=O)O)CC[C@@H]1O` (stereo partly specified): 25.6%.
The same measure for `Cn1cncc1C#Cc1c(-c2ccsc2)sc2ccccc12`: 0.155%; for `Cc1ccccc1CS(=O)(=O)CC1(O)CCN(C(=O)c2cccc(C(F)(F)F)c2)CC1`: 8.2%.
Turning to `CCCCOC(=O)CNc1nnc(SCC(=O)OCC)[nH]c1=O`, the inhibition (viability loss, TRAIL sensitization) is 6.83%.
Turning to `FC(F)(F)Oc1ccc(-c2cn3cccnc3n2)cc1`, the inhibition (viability loss, TRAIL sensitization) is 34.5%.
The same measure for `COc1ccc2c(c1)CCCO[C@]21O[C@H](CCO)C[C@H](O)[C@H]1O`: 2.33%; for `CSc1cc(C)[nH]c(=O)n1`: -4.86%; for `Fc1ccc(-c2ccc(CNCc3ccccn3)o2)cc1Cl`: 4.36%.
`COc1ccc(C(C(=O)NC2CCCCC2)N(C(=O)CCl)c2ccccc2Cl)cc1` (stereo unspecified): the inhibition (viability loss, TRAIL sensitization) is 94.5% (active).
The result for `COC(=O)c1c(NC(=O)COc2ccc(Cl)cc2Cl)sc2c1CC(C)(C)NC2(C)C` reads 92.1% (active).
The same measure for `C=CCNC(=O)c1ccc2c3n(nc2c1)-c1ccc(C)cc1CO3`: 47.7%; for `CN(Cc1cccs1)C(=O)CN1C(=O)c2ccccc2S1(=O)=O`: -16.6%; for `COc1ccc(C(=O)NC(C)Cn2nc(C)cc2C)cc1OC1CCN(C(C)=O)CC1` (stereo unspecified): 8.29%.
The result for `CCCCC(=O)Nc1cc(C)c2c(=O)oc3ccccc3c2n1` reads 58.6% (active).
`COC(=O)c1cc(S(=O)(=O)N2CCN(c3cc(C)ccc3C)CC2)c[nH]1`: the inhibition (viability loss, TRAIL sensitization) was -3.18%.
The result for `Cc1ccc(OCCNC(=O)CN2C(=O)NC3(CCCC3)C2=O)cc1` reads -18.7%; that for `Cc1cccc(NC(=O)c2nc(S(=O)(=O)Cc3ccccc3)ncc2Cl)c1`, 86.5% (active); that for `O=C(COC(=O)c1c(Cl)cccc1Cl)Nc1cccc(S(=O)(=O)NC2=NCCCCC2)c1`, -2%.
For `C/C(=N\NC(=O)c1ccc(C)cc1)C1C(=O)c2ccccc2C1=O`, the inhibition (viability loss, TRAIL sensitization) is 8.6%.
The same measure for `COc1ccc(C(=O)Nc2ccc(-n3nncc3C(C)(C)C)cc2)cc1`: -20.3%; for `COc1ccc(CC(N)c2csc(NC(=O)Cc3ccccc3)n2)cc1` (stereo unspecified): -6.08%; for `COc1ccc([N+](=O)[O-])cc1NC(=O)C(C)OC(=O)C1c2ccccc2Oc2ccccc21` (stereo unspecified): 5.23%.
`CN1CCC(CN)(N2CCN(c3ccccc3)CC2)CC1`: the inhibition (viability loss, TRAIL sensitization) was 6.93%.
The result for `COc1ccc(-c2cc3nc(NCCOc4ccccc4)ccn3n2)cc1` reads 2.79%; that for `CN(CC(=O)Nc1cccc(F)c1)C(=O)C1CC(=O)N(CCc2ccccc2)C1` (stereo unspecified), 0.466%.
The result for `N=c1c2c3c(sc2nc2n1CCCCC2)CCCC3` reads 0.553%; that for `CN(c1ccc2nc3ccccc3c(=O)n2n1)C1CCCCC1`, 91.9% (active).
As to `COCCCNC(=O)c1cccc2c(-c3ccc(O)c(OC)c3)coc12`, the inhibition (viability loss, TRAIL sensitization) was 14.2%.
The same measure for `CC(C)=CCC/C(C)=C/C(=O)O`: -7.95%.
The same measure for `CC(=O)N(Cc1cc(=O)[nH]c2ccccc12)c1ccc(C)cc1C`: 1.98%; for `CCCc1cc(=O)[nH]c(SCC(=O)c2c(N)n(CC(C)C)c(=O)n(C)c2=O)n1`: 84.5% (active); for `Cc1ccccc1C(OCCN(C)C)C1CCCCC1` (stereo unspecified): -0.767%.
The same measure for `Cc1nc(NC(=O)c2ccc3c(c2)OCCO3)ccc1Br`: 21.7%.
As to `Cc1ccc2cc(CCNC(=O)c3ccc4c(c3)OCO4)c(=O)[nH]c2c1`, the inhibition (viability loss, TRAIL sensitization) is 1.68%.
The result for `O=C(Nc1c(Br)cc2c(c1Br)Cc1ccccc1-2)C(F)(F)F` reads 2.23%; that for `CCCCCc1c(-c2ccc(OC)c(OC)c2)ncn1CCc1ccccc1OC`, 51.2% (active); that for `Cc1cccc(C)c1NC(=O)C(c1cccc2ccccc12)n1c(=O)c(-c2ccco2)nc2ccccc21` (stereo unspecified), -6.27%.
The result for `O=C(NCCCN1CCN(c2ccccc2F)CC1)C1CCC(=O)N1C1CCCCC1` (stereo unspecified) reads 0.0726%.

(Values after PubChem BioAssay AID624354 (Sanford-Burnham Center for Chemical Genomics, 2012).)
